Assay outcomes deposited in PubChem by several laboratories.
Most compounds without a hit are left out; they make up all but 5.1% or so of the library.
CRFR2-BP antag: antagonists of CRF-BP/CRF-R2 complex, primary screen, cell-based, HEK293, calcium dye fluorescence, uHTS; CRF-induced calcium fluorescence; inhibition, % at 11.8 µM; hit rate 0.59% among 350,000; AID 588475, 2011;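 active = inhibition of the ligand-induced calcium signal above about 50% at the single tested concentration, limit read from the data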
MPTP inh: mitochondrial permeability transition pore inhibitors, primary screen, biochemical, isolated mouse mitochondria, absorbance; Ca2+ swelling absorbance, 30 min; inhibition, % at 10 µM; hit rate 1.4% among 360,000; AID 602449, 2012;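 active = inhibition of 50% or more, scaled per plate between neutral and stimulator controls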;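 also: 0% = DMSO wells given calcium and 100% = 1 mM EGTA wells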
TMEM16A act: TMEM16A chloride channel activators or potentiators, primary screen, cell-based, HTS; Anoctamin-1 (Mus musculus), Q8BHY3; HEK293 TMEM16A/YFP-H148Q/I152L, iodide quench fluorescence; stronger effect = lower value; B-score at 10 µM; hit rate 0.3% among 340,000;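 active = fluorescence-ratio B-score plate-corrected deviation score at least 3 library SD below zero, with starting fluorescence score within 5 deviations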;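 also: channel opened by trigger with iodide after compound preincubation; score built on the fluorescence ratio of max minus min over baseline; more negative score means more quench and so TMEM16A activation or potentiation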
TMEM16A inh: TMEM16A chloride channel inhibitors, primary screen, cell-based, HTS | hit rate 1.2% among 310,000 | Anoctamin-1 (Mus musculus), Q8BHY3 | normalized B-score (activity score, 25-100; higher = stronger inhibition) at 10 µM | HEK293 TMEM16A/YFP iodide influx fluorescence, ionomycin;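 active = ratio plate-corrected score three or more library SD toward inhibition, starting fluorescence score within five deviations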;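 also: score derived from kinetic fluorescence span divided by baseline fluorescence per well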
GRIN3A LBD mod: binders of NR3A ligand-binding domain, primary screen, biophysical, differential scanning fluorimetry, uHTS. hit rate 2.5% among 340,000. Tm shift relative to glycine control, % at 25 µM. Glutamate receptor ionotropic, NMDA 3A (GRIN3A) ligand-binding domain. NR3A LBD differential scanning fluorimetry, Tm shift; 0% = protein alone, 100% = glycine-bound protein;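 active = melting temperature shift of at least 10% of the positive control shift, at one fixed dose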
CRFR2-BP ag: agonists of CRF-BP/CRF-R2 complex, primary screen, cell-based, HEK293, calcium dye fluorescence, uHTS; CRF-binding protein / CRF receptor 2 complex (human); activation, % at 13.2 µM; hit rate 0.46% among 350,000; calcium dye fluorescence (FLIPR); percent of saturating CRF peptide response;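 active = activation of at least 50%, plus an integration ratio under a set limit after plate pattern correction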;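 also: plate controls were neutral control wells without compound for no effect and CRF at EC100 for full effect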
TMEM16A reconf: TMEM16A chloride channel inhibitors, confirmation, cell-based, re-confirmation. shares compounds with TMEM16A inh. HEK293 TMEM16A/YFP-H148Q, iodide quench fluorescence; ionomycin added to raise cell calcium. inhibition, % at 10 µM. hit rate 39% among 2,300;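 active = mean duplicate percent inhibition, scaled so buffer wells are 0 and the reference blocker 100, over three buffer SD above buffer mean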
TMEM16A Ca cntr: calcium mobilization in TMEM16A/YFP HEK293 cells, confirmation, counter-screen for TMEM16A inhibitor project. shares compounds with TMEM16A inh. Fluo4 calcium mobilization. calcium response (% of ionomycin), % at 10 µM. hit rate 2% among 2,300;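 active = duplicate-averaged calcium signal over 20% of the ionomycin maximum, relative to buffer baseline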;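 also: each well's signal is peak minus trough fluorescence divided by its pre-addition baseline; 0% = buffer wells and 100% = ionomycin wells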
Parental YFP cnt: iodide YFP quench changes in parental YFP-HEK293, counter-screen for TMEM16A inhibitor project, cell-based; shares compounds with TMEM16A inh; ionomycin; YFP ratio F(max-min)/F0 at 10 µM; 2,300 tested, under 10 active;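 active = yellow fluorescent protein signal ratio exceeding the buffer control mean by over 5 SD of those controls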;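 also: ratio is mean of duplicate wells from kinetic YFP trace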
ClC-1 inh: ClC-1 chloride channel inhibition, selectivity assay for TMEM16A inhibitor project, cell-based, voltage-dependent ClC-1 | 2,300 tested, under 10 active | CHO ClC-1-YFP, iodide influx fluorescence quench; iodide control reads 0, buffer control 100 | shares compounds with TMEM16A inh | ratio percent, % at 10 µM;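 active = duplicate-mean ratio percent above the mean of iodide-only control wells, which defines zero, plus 5 of their SD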;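 also: higher percent means stronger block of ClC-1 iodide influx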
Target sequence (P35524 whole entry, looked up): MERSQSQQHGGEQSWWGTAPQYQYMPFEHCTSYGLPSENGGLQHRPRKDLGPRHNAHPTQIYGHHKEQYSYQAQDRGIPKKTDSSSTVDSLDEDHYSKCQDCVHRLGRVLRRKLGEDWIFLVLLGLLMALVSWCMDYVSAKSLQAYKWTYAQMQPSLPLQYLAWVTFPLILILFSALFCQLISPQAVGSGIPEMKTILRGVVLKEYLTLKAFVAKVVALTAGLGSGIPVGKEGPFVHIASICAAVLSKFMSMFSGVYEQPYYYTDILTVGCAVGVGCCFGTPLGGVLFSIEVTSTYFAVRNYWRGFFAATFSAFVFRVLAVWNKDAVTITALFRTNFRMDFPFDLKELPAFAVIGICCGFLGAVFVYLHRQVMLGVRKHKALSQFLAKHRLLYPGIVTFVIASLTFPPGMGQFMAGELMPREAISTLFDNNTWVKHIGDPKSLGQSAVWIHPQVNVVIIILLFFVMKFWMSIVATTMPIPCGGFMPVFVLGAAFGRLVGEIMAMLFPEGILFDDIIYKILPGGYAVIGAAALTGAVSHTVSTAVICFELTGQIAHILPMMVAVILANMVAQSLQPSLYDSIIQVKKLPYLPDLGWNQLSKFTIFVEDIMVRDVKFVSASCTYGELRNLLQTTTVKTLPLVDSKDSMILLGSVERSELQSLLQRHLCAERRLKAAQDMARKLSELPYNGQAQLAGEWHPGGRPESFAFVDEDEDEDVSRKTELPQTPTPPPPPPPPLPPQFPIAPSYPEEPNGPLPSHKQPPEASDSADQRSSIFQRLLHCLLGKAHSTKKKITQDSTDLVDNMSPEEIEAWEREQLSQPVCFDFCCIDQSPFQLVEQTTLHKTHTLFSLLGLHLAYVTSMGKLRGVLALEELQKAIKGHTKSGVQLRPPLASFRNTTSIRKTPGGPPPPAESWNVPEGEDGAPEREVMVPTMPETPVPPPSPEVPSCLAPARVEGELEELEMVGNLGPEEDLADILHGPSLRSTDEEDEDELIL
An asterisk follows results filed as active; i = inactive; . = not tested or not shown.

SMILES	CRFR2-BP antag	MPTP inh	TMEM16A act	TMEM16A inh	GRIN3A LBD mod	CRFR2-BP ag	TMEM16A reconf	TMEM16A Ca cntr	Parental YFP cnt	ClC-1 inh
O=C(NCCC1=CCCCC1)c1ccc(Cl)c(S(=O)(=O)Nc2ccccc2)c1	-11	12	i	100*	0	0	i	i	-1	-13
OC(COC(c1ccccc1)c1ccccc1)CN1CCN(c2cccc(Cl)c2)CC1 (configuration not stated)	8	7	i	25*	-6	-1	i	i	-0.9	-10
Cc1ccc(S(=O)(=O)Cn2nnnc2C(c2ccccc2)N2CCN(c3ncccn3)CC2)cc1 (configuration not stated)	-8	0	i	25*	0	-1	i	i	-1	-10
O=C(NCc1ccco1)c1ccc(Cl)c(S(=O)(=O)N2CCOCC2)c1	2	-1	i	i	-1	-3	.	.	.	.
CCN(CC)S(=O)(=O)c1cccc(C(=O)OCC(=O)c2ccc3c(c2)NC(=O)CO3)c1	-10	2	i	25*	5	-1	i	i	-1.1	-2
CCN(CC)C(=O)c1sc2nc(-c3cccs3)cc(-c3cccs3)c2c1N	-19	2	i	i	1	6	i	i	-0.6	24
CCOC(=O)c1cc(C)n(S(=O)(=O)c2ccc(C)cc2)c1C	14	0	i	100*	14*	-2	18%*	i	-1.1	-4
COc1ccccc1N(CC(=O)NCCSCc1cccc(C)c1)S(=O)(=O)c1ccccc1	8	0	i	25*	1	2	i	i	-0.96	-18
COc1ccc([N+](=O)[O-])cc1NC(=O)C(C)OC(=O)Cc1ccc(OC)c(OC)c1 (configuration not stated)	17	2	i	.	0	0	.	.	.	.
CCC1c2ccc(C)n2CCN1C(=O)Nc1cc(Cl)ccc1OC (configuration not stated)	42	-1	i	i	-2	0	16%*	i	-0.98	-10
CCOc1cc(/C=N/NC(=O)c2ccc(CN3CCOCC3)cc2)ccc1OC	11	-2	i	i	-2	-1	.	.	.	.
C=C(C)C1CC=C(C)/C(=N/NC(=O)CNc2ccc(OCC)cc2)C1 (configuration not stated)	2	3	i	25*	0	-3	i	i	-1.1	0
Cc1ccc(C2=NS(=O)(=O)N(C)C(C(=O)Nc3ccc4c(c3)OCO4)=C2)cc1	-13	9	i	25*	-9	3	i	i	-0.98	-26
CCNC(=O)N(CCOC)CC1CCCN(C2Cc3ccccc3C2)C1 (configuration not stated)	8	0	i	i	-1	-3	.	.	.	.
O=C1NC(=O)C2(N1)c1ccccc1-c1ccccc12	16	-1	i	.	0	-1	.	.	.	.
CCn1c(SCc2nc(-c3ccc(Cl)cc3)no2)nnc1-c1ccco1	3	-2	i	100*	-1	1	i	28%*	-0.93	-11
CNC[C@H]1Oc2c(NS(=O)(=O)c3cccs3)cccc2C(=O)N([C@H](C)CO)C[C@@H]1C	14	1	i	.	-2	-1	.	.	.	.
Cc1cccc(OCc2nc3c4c(ncn3n2)-c2ccccc2CC42CCCC2)c1	-4	5	i	i	2	0	.	.	.	.
COc1ccc2nc(SCC(=O)NCc3ccc(S(N)(=O)=O)cc3)[nH]c2c1	-1	-1	i	i	-2	1	.	.	.	.
O=C(Cc1ccc([N+](=O)[O-])cc1)Nc1ccc2c(c1)CCC2	2	2	i	i	-4	-1	.	.	.	.
CN(CC(=O)Nc1ccc(Cl)c(Cl)c1)C(=O)CNC(=O)C1CCCCC1	-9	0	i	.	1	0	.	.	.	.
CCN(CC)CCCCOc1ccccc1OC	-3	0	i	100*	2	-2	i	i	-1.1	-12
CC(C)CC(=O)c1c[nH]c(C(=O)NCCCN2CCOCC2)c1	7	2	i	25*	0	0	i	i	-0.99	-10
O=C(CCn1c2c(c3ccccc31)CCCC2)NNC(=O)c1ccc([N+](=O)[O-])cc1	8	2	i	i	2	0	.	.	.	.
CCCC/C(O)=C1\C(=O)CC(C)(C)CC1=Nc1ccccc1OC	-2	2	i	25*	2	-1	i	i	-1.1	-4
CS(=O)(=O)c1ccc(Cl)c(NC(=O)CN2CCN(S(=O)(=O)/C=C/c3ccccc3)CC2)c1	3	-2	i	.	-9	2	.	.	.	.
COc1cc(NS(=O)(=O)c2ccc(N/C=C(\C#N)c3nc4cc(Cl)ccc4o3)cc2)nc(OC)n1	-1	-5	i	100*	6	0	i	i	-0.97	-18
N#CC1(Cc2ccc([N+](=O)[O-])cc2)c2ccccc2C=CN1C(=O)c1ccccc1 (configuration not stated)	18	2	i	i	-14	3	.	.	.	.
CCc1ccc(NC(=S)N(Cc2ccccc2)Cc2ccccn2)cc1	3	-2	i	25*	-5	0	i	i	-1.2	-8
Cc1c(C(=O)N2CCN(S(=O)(=O)c3ccc(F)cc3)CC2)oc2ccccc12	7	-2	i	i	0	-1	.	.	.	.
